# According to publication PMC7862700, “An all-to-all approach to the identification of sequence-specific readers for epigenetic DNA modifications on cytosine”:
# How the values were obtained:
# Assay in all cases: DAPPL (digital affinity profiling via proximity ligation, sequencing); 10 mM Tris-HCl pH 7.5, 50 mM NaCl, 1 mM DTT, 4% glycerol, room temperature, 30 min; GST-TFs on glutathione beads, 16-mer random dsDNA library, 0.1% formaldehyde crosslink after washing; high values mean tight binding
# [1] = target: T1, FLI1 (Homo sapiens, UniProt Q01543 1-452); settings: protein: recombinant; tags: N-terminal GST; dsDNA, one strand shown
# T1 sequence: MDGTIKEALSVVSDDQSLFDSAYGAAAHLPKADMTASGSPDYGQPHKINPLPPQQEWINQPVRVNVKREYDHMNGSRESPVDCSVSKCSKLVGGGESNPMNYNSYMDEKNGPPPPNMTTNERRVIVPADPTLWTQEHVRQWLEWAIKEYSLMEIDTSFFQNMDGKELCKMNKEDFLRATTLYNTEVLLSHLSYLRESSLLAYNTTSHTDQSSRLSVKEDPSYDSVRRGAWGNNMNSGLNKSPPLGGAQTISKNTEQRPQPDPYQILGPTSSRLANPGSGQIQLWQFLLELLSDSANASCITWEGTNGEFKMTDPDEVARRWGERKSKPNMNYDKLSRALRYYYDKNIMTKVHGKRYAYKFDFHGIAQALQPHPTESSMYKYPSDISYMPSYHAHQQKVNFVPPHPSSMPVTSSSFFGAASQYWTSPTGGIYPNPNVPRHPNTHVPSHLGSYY
# Outline: (§1)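 Binding signal is each hexamer's read frequency for a factor divided by its frequency in the tag-only sample. The factors were GST-fused human transcription factors from yeast, captured on glutathione beads, DNA-barcoded and pooled with that sample. Pools were incubated with 200 nmole of a random double-stranded 16-mer DNA library in Tris/NaCl/DTT/glycerol buffer at room temperature for 30 min, then washed, crosslinked with 0.1% formaldehyde, proximity-ligated with BsaI/T4 ligase (1 h, 37 °C), PCR-amplified and sequenced on an Illumina NextSeq500.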
# [2] = target: T2, ELK1 (Homo sapiens, UniProt P19419 1-428); settings: protein: recombinant; tags: N-terminal GST; dsDNA, one strand shown
# T2 sequence: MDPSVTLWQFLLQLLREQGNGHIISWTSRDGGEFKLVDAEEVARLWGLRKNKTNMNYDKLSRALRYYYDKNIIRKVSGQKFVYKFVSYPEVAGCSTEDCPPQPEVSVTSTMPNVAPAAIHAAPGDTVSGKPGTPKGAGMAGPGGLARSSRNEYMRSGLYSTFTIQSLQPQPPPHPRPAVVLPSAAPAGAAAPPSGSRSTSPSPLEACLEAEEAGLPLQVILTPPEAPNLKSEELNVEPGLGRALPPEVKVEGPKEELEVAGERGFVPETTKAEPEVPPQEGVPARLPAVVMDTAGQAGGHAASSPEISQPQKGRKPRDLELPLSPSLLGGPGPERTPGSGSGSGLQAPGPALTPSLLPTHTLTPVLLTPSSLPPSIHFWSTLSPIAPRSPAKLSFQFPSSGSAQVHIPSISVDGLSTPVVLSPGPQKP
# Outline: as §1
# [3] = target: T3, GABPA (Homo sapiens, UniProt Q06546 1-454); settings: protein: recombinant; tags: N-terminal GST; dsDNA, one strand shown
# T3 sequence: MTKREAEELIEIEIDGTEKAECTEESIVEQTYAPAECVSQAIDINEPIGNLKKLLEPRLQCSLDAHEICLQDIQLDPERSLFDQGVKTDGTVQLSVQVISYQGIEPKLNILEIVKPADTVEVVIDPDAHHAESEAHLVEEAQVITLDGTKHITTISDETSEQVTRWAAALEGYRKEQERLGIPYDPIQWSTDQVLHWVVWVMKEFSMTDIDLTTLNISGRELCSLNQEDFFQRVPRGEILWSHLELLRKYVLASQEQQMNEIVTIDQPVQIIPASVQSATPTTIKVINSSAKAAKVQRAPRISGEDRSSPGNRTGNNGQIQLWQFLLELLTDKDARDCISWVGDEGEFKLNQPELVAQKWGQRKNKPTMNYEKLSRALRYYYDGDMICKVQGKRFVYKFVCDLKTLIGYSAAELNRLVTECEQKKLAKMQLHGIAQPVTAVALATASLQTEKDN
# Outline: as §1
# [4] = target: T4, ERG (Homo sapiens, UniProt P11308 1-479); settings: protein: recombinant; tags: N-terminal GST; dsDNA, one strand shown
# T4 sequence: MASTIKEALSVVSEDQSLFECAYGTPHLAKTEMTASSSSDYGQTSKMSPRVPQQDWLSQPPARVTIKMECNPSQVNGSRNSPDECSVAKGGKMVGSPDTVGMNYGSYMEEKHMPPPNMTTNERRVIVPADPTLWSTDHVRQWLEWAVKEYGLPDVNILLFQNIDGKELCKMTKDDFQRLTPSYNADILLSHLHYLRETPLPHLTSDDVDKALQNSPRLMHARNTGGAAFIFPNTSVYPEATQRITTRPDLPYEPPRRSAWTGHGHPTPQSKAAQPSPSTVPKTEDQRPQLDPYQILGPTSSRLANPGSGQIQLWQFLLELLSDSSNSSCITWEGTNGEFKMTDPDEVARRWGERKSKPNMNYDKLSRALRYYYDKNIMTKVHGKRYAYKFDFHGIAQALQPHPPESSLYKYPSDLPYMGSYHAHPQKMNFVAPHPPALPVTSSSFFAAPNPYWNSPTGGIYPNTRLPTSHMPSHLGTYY
# Outline: as §1
# [5] = target: ELF1 (Homo sapiens, UniProt P32519 1-619); settings: protein: recombinant; tags: N-terminal GST; dsDNA, one strand shown
# ELF1, sequence (P32519 whole entry): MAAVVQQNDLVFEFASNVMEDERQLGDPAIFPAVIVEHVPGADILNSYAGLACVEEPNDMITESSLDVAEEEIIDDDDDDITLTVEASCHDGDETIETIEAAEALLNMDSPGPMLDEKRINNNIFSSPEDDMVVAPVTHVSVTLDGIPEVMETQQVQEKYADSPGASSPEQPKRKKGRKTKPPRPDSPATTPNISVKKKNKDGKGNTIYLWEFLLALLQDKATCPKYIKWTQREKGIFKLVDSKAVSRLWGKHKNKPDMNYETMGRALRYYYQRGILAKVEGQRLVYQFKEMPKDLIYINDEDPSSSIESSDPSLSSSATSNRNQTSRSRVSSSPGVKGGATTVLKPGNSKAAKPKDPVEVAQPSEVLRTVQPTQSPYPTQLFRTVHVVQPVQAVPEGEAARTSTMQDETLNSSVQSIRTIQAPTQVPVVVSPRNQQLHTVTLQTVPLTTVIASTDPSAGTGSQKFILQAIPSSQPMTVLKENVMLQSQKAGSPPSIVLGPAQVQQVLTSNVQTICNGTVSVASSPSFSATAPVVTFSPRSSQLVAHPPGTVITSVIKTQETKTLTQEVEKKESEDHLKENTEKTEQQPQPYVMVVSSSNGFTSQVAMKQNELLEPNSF
# Outline: as §1
# [6] = target: T5, EHF (Homo sapiens, UniProt Q9NZC4 1-300); settings: protein: recombinant; tags: N-terminal GST; dsDNA, one strand shown
# T5 sequence: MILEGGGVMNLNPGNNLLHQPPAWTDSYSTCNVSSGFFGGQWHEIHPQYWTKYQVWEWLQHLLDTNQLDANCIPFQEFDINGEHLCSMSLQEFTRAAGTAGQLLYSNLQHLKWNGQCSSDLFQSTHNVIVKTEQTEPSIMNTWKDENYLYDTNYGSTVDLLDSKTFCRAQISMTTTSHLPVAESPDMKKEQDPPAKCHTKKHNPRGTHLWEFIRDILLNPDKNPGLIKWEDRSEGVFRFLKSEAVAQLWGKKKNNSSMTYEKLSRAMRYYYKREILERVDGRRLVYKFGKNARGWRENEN
# Outline: as §1
# [7] = target: SPI1 (Homo sapiens, UniProt P17947 1-270); settings: protein: recombinant; tags: N-terminal GST; dsDNA, one strand shown
# Outline: as §1
# [8] = target: SPIB (Homo sapiens, UniProt Q01892 1-262); settings: protein: recombinant; tags: N-terminal GST; dsDNA, one strand shown
# SPIB, sequence (Q01892 whole entry): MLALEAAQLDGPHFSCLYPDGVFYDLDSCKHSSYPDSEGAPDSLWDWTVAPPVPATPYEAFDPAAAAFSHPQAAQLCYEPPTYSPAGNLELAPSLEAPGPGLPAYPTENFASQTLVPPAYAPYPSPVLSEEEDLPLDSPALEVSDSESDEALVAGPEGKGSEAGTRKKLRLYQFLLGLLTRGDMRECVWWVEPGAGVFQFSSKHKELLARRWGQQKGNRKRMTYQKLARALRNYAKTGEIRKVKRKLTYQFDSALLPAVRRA
# Outline: as §1
# [9] = target: T6, ELK3 (Homo sapiens, UniProt P41970 1-407); settings: protein: recombinant; tags: N-terminal GST; dsDNA, one strand shown
# T6 sequence: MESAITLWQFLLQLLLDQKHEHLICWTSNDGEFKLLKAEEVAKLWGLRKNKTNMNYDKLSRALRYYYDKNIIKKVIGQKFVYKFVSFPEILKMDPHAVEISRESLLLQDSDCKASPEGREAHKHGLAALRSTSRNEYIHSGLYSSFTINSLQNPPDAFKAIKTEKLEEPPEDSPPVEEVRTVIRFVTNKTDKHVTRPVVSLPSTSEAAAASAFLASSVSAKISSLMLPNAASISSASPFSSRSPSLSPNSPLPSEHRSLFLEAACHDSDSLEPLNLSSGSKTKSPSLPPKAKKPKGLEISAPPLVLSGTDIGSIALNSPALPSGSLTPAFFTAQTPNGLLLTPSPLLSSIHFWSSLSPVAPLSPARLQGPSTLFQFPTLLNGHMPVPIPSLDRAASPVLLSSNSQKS
# Outline: as §1
# [10] = target: T7, FEV (Homo sapiens, UniProt Q99581 1-238); settings: protein: recombinant; tags: N-terminal GST; dsDNA, one strand shown
# T7 sequence: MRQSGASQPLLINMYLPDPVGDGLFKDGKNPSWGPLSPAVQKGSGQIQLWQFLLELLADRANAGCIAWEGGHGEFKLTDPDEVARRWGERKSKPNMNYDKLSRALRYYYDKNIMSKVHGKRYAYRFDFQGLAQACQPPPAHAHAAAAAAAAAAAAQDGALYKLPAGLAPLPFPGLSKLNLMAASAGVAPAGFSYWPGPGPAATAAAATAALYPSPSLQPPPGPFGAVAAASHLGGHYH
# Outline: as §1
# [11] = target: ETV5 (Homo sapiens, UniProt P41161 1-510); settings: protein: recombinant; tags: N-terminal GST; dsDNA, one strand shown
# ETV5, sequence (P41161 whole entry): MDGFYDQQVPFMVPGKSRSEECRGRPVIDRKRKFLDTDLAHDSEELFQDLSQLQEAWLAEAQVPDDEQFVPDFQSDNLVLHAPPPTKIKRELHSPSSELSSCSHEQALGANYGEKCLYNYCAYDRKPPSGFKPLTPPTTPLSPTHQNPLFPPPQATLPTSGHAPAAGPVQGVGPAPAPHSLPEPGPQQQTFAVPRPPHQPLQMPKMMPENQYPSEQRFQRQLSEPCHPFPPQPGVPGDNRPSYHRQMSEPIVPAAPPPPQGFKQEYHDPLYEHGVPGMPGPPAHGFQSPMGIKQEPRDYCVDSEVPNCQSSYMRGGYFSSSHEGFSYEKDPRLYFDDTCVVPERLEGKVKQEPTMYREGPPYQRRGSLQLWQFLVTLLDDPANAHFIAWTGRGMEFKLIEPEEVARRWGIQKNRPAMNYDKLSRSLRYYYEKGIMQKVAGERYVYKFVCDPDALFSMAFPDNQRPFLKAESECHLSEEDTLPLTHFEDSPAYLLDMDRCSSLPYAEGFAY
# Outline: as §1
# [12] = target: HSF1 (Homo sapiens, UniProt Q00613 1-529); settings: protein: recombinant; tags: N-terminal GST; chain copies: 3; dsDNA, one strand shown
# HSF1, sequence (Q00613 whole entry): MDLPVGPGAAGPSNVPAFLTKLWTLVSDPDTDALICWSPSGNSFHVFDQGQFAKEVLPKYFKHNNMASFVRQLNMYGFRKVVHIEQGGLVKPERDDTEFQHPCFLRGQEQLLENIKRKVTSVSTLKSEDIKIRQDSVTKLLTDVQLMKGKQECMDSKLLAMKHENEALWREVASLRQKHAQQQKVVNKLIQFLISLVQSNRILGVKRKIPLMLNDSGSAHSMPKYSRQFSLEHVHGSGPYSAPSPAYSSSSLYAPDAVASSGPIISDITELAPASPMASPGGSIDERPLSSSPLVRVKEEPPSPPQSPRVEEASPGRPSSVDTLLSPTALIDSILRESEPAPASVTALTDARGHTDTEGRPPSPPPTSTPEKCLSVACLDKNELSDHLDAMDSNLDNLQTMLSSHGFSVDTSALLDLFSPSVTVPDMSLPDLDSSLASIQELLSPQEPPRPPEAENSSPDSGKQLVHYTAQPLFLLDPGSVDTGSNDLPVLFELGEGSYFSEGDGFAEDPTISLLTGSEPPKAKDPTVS
# Outline: as §1
# [13] = target: T8, SPIC (Homo sapiens, UniProt Q8N5J4 1-248); settings: protein: recombinant; tags: N-terminal GST; dsDNA, one strand shown
# T8 sequence: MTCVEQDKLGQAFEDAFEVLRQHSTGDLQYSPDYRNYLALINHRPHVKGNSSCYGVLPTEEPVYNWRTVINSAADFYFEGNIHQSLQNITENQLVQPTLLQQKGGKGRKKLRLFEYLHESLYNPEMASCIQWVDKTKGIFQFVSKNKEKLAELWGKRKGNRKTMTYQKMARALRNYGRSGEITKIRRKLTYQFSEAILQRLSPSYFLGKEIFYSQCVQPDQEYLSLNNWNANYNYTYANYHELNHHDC
# Outline: as §1
# [14] = target: ELF4 (Homo sapiens, UniProt Q99607 1-663); settings: protein: recombinant; tags: N-terminal GST; dsDNA, one strand shown
# ELF4, sequence (Q99607 whole entry): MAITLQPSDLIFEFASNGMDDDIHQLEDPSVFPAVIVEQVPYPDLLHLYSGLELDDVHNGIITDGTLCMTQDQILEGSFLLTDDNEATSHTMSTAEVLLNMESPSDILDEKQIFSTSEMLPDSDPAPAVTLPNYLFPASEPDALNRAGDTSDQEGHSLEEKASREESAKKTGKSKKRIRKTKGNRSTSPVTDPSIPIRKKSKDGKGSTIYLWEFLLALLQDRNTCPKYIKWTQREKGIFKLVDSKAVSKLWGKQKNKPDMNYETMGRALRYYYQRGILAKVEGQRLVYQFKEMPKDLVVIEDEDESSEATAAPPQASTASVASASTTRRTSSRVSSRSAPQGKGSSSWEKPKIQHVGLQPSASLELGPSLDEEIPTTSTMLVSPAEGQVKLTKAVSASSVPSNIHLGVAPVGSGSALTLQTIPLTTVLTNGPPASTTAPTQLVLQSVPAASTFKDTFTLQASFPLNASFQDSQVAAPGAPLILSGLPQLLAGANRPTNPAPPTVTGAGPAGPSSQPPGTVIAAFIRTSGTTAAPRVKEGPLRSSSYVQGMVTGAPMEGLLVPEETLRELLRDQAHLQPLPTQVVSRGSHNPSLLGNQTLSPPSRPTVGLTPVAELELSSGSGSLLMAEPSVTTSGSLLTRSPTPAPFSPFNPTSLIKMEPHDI
# Outline: as §1
# [15] = target: T9, ELK4 (Homo sapiens, UniProt P28324-2 1-405); settings: protein: recombinant; tags: N-terminal GST; dsDNA, one strand shown
# T9 sequence: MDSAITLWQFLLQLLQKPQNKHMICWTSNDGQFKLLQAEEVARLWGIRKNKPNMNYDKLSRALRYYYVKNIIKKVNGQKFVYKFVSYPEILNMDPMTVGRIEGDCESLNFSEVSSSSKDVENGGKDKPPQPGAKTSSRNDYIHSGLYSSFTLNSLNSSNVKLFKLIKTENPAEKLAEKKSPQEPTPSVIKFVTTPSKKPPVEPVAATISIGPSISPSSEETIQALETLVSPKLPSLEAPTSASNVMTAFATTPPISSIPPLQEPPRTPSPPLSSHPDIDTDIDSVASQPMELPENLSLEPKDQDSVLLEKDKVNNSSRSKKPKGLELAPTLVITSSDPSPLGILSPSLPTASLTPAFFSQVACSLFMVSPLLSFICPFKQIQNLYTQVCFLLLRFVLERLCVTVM
# Outline: as §1
# [16] = target: T10, ETV2 (Homo sapiens, UniProt O00321 1-342); settings: protein: recombinant; tags: N-terminal GST; dsDNA, one strand shown
# T10 sequence: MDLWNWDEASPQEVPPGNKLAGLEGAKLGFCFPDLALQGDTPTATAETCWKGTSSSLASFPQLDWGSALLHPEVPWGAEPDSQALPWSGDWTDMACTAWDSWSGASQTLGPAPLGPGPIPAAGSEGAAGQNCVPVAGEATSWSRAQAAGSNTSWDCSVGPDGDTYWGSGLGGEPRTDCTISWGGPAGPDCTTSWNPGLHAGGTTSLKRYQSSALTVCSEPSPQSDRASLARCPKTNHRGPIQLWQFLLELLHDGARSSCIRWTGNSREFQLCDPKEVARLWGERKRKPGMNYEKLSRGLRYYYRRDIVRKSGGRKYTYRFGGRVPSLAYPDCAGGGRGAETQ
# Outline: as §1
# [17] = target: T11, ELF3 (Homo sapiens, UniProt P78545 1-371); settings: protein: recombinant; tags: N-terminal GST; dsDNA, one strand shown
# T11 sequence: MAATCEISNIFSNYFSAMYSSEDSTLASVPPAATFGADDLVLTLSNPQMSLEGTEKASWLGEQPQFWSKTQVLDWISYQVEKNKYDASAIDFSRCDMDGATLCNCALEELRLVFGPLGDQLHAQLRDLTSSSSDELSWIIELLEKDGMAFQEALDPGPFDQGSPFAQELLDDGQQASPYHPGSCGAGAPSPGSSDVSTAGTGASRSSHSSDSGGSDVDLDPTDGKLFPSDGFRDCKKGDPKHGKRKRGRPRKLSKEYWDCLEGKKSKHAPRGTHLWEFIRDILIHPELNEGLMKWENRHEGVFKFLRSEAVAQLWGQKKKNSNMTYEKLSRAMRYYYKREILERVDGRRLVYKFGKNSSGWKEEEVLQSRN
# Outline: as §1
# [18] = target: CRX (Homo sapiens, UniProt O43186 1-299); settings: protein: recombinant; tags: N-terminal GST; dsDNA, one strand shown
# CRX, sequence (O43186 whole entry): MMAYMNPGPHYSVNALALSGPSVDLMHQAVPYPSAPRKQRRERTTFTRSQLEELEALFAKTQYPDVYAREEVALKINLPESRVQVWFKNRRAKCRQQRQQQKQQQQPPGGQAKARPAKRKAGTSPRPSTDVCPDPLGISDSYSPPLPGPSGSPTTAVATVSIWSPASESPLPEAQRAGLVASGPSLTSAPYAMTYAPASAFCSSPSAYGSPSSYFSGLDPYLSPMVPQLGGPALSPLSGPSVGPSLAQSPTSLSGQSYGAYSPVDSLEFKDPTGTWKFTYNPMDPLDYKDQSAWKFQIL
# Outline: as §1
# [19] = target: ETV1 (Homo sapiens, UniProt P50549 1-477); settings: protein: recombinant; tags: N-terminal GST; dsDNA, one strand shown
# ETV1, sequence (P50549 whole entry): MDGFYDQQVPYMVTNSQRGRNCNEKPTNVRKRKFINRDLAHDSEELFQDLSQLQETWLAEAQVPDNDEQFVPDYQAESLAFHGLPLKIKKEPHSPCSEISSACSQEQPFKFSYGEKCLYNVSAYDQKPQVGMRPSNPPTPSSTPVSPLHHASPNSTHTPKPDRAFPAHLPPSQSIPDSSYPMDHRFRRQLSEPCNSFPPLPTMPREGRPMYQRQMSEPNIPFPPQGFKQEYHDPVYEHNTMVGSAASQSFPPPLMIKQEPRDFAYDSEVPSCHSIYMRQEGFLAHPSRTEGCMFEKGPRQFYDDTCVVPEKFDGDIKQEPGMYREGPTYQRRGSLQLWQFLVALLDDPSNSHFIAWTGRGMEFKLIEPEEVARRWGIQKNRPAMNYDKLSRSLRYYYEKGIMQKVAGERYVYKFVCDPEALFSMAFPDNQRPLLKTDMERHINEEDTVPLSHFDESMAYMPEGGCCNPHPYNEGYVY
# Outline: as §1
sequence,measurement,setting,value
GCTCTT,binding signal,[1],"1.58 fold enrichment (6-mer frequency, TF over GST control)"
same,binding signal,[2],"1.55 fold enrichment (6-mer frequency, TF over GST control)"
same,binding signal,[3],"1.52 fold enrichment (6-mer frequency, TF over GST control)"
same,binding signal,[4],"1.39 fold enrichment (6-mer frequency, TF over GST control)"
same,binding signal,[5],"1.66 fold enrichment (6-mer frequency, TF over GST control)"
same,binding signal,[6],"1.29 fold enrichment (6-mer frequency, TF over GST control)"
same,binding signal,[7],"1.37 fold enrichment (6-mer frequency, TF over GST control)"
same,binding signal,[8],"1.49 fold enrichment (6-mer frequency, TF over GST control)"
same,binding signal,[9],"1.56 fold enrichment (6-mer frequency, TF over GST control)"
same,binding signal,[10],"1.48 fold enrichment (6-mer frequency, TF over GST control)"
same,binding signal,[11],"1.53 fold enrichment (6-mer frequency, TF over GST control)"
same,binding signal,[12],"1.34 fold enrichment (6-mer frequency, TF over GST control)"
same,binding signal,[13],"1.31 fold enrichment (6-mer frequency, TF over GST control)"
same,binding signal,[14],"1.56 fold enrichment (6-mer frequency, TF over GST control)"
same,binding signal,[15],"1.41 fold enrichment (6-mer frequency, TF over GST control)"
same,binding signal,[16],"1.61 fold enrichment (6-mer frequency, TF over GST control)"
same,binding signal,[17],"1.58 fold enrichment (6-mer frequency, TF over GST control)"
same,binding signal,[18],"1.55 fold enrichment (6-mer frequency, TF over GST control)"
same,binding signal,[19],"1.54 fold enrichment (6-mer frequency, TF over GST control)"
